# Assay results as given in ChEMBL document CHEMBL3988442, “University of Dundee, Small-Polar-MMV Screening Library” (2021).
# Target: T1, Methionyl-tRNA synthetase, putative (Leishmania donovani (strain BPK282A1)) (UniProt E9BF75)
# T1 sequence (whole entry): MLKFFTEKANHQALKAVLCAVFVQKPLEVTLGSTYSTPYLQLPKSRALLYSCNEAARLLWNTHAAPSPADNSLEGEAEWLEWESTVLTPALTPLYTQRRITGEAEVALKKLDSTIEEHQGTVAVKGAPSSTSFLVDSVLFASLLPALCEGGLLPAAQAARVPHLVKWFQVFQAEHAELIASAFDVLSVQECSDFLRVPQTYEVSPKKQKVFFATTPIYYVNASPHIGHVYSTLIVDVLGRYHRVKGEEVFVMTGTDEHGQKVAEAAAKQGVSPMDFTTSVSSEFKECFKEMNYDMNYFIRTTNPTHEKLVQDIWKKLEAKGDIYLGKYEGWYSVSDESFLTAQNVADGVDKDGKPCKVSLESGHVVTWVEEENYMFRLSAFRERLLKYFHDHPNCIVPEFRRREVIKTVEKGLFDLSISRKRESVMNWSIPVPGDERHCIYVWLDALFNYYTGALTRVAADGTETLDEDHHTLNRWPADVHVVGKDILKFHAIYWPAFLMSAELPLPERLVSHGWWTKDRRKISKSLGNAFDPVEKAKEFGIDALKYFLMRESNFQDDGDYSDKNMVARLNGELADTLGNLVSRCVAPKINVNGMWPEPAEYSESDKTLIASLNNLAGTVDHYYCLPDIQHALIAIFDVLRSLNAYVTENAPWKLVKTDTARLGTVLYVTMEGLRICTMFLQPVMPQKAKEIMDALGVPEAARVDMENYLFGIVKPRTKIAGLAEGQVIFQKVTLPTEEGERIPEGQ
# Assay: Leishmania donovani Methionine tRNA synthetase (LdMetRS):v7. Dose response assay
# Type: functional
# Parameters: conc 80 nM, time 150 minutes
smiles,measurement,setting,value
Cn1ncc2c(NCC(C)(C)O)nc(Nc3ccc(F)c(F)c3)nc21,PXC50,"BOTTOM 2.756167144, HILLSLOPE 0.998486082, MAX_EFFECT 82.64150943, TOP 95.06215472",4.8
same,PXC50,"BOTTOM -1.483509386, HILLSLOPE 0.96789371, MAX_EFFECT 77.86259542, TOP 87.31089032",4.95
same,PXC50,"BOTTOM -2.002010489, HILLSLOPE 0.709003451, MAX_EFFECT 80.70175439, TOP 108.677252",4.69
Cn1ncc2c(NCCO)nc(NCCS(C)(=O)=O)nc21,PXC50,MAX_EFFECT 5.936073059,< 4
same,PXC50,MAX_EFFECT 10.75471698,< 4
same,PXC50,MAX_EFFECT 32.3699422,< 4
Cc1nc(NCCNC(=O)c2ccccc2)c2c3c(sc2n1)CCCC3,PXC50,MAX_EFFECT 14.39393939,< 4
same,PXC50,MAX_EFFECT 19.3877551,< 4
Cc1ncc(CCNc2nc(Nc3ccc(F)c(F)c3)nc3c2cnn3C)s1,PXC50,MAX_EFFECT 15.8490566,< 4
same,PXC50,MAX_EFFECT 21.03004292,< 4
same,PXC50,MAX_EFFECT 21.85273159,< 4
Cn1ncc2c(NCCN)nc(Nc3ccc(F)c(F)c3)nc21,PXC50,"BOTTOM 0.911965316, HILLSLOPE 1.032464682, MAX_EFFECT 89.9543379, TOP 102.6852722",4.79
same,PXC50,"BOTTOM 7.300924011, HILLSLOPE 0.949344895, MAX_EFFECT 92.59962049, TOP 105.5838005",4.84
same,PXC50,"BOTTOM 8.334888852, HILLSLOPE 1.031126137, MAX_EFFECT 87.73584906, TOP 103.8891038",4.68
Cn1ncc2c(NC(CO)CO)nc(Nc3ccc(F)c(F)c3)nc21,PXC50,"BOTTOM 0.0, HILLSLOPE 0.771628136, MAX_EFFECT 78.30188679, TOP 92.57465731",4.94
same,PXC50,"BOTTOM 5.639474755, HILLSLOPE 1.325747432, MAX_EFFECT 80.3652968, TOP 81.67018871",4.98
same,PXC50,"BOTTOM 7.610636653, HILLSLOPE 1.121965033, MAX_EFFECT 79.69639469, TOP 86.15604804",4.98
Cn1ncc2c(NCCO)nc(Nc3cccc(S(N)(=O)=O)c3)nc21,PXC50,MAX_EFFECT 2.127659574,< 4
same,PXC50,MAX_EFFECT 6.392694064,< 4
same,PXC50,MAX_EFFECT 11.50943396,< 4
COC(=O)CNC(=O)c1cccc(C(=O)N(C)c2ccccc2)c1,PXC50,MAX_EFFECT 1.22591944,< 4
same,PXC50,MAX_EFFECT 1.449275362,< 4
same,PXC50,MAX_EFFECT -3.401360544,< 4
CC(C)CCNc1nnc(C(C)C)s1,PXC50,MAX_EFFECT 4.081632653,< 4
same,PXC50,MAX_EFFECT 6.479859895,< 4
same,PXC50,MAX_EFFECT 7.971014493,< 4
O=C(CCc1n[nH]c2c1CCCC2)N1C[C@@H]2CC[C@H](C1)N(CC1CC1)C2,PXC50,"BOTTOM 12.11622841, HILLSLOPE 1.527540497, MAX_EFFECT 61.47110333, TOP 100.0",4.08
same,PXC50,"BOTTOM -0.508945456, HILLSLOPE 1.017254843, MAX_EFFECT 57.14285714, TOP 100.0",4.12
same,PXC50,"BOTTOM -1.441363941, HILLSLOPE 1.01121357, MAX_EFFECT 60.86956522, TOP 100.0",4.2
NS(=O)(=O)c1cccc(Nc2ncccc2S(N)(=O)=O)c1,PXC50,MAX_EFFECT 9.108159393,< 4
same,PXC50,MAX_EFFECT 16.73553719,< 4
same,PXC50,MAX_EFFECT 21.14537445,< 4
COc1ccc2c(c1)COB2O,PXC50,MAX_EFFECT 5.094339623,< 4
same,PXC50,MAX_EFFECT 9.589041096,< 4
CCc1nc(NCCOC)c2c3c(sc2n1)CCC3,PXC50,MAX_EFFECT 5.793450882,< 4
same,PXC50,MAX_EFFECT 9.41475827,< 4
Cn1ncc2c(NCCCn3cnnc3)nc(Nc3ccc(F)c(F)c3)nc21,PXC50,"BOTTOM 1.83375179, HILLSLOPE 0.958532355, MAX_EFFECT 86.4608076, TOP 100.0",4.67
same,PXC50,"BOTTOM -0.68283143, HILLSLOPE 0.850398367, MAX_EFFECT 82.59187621, TOP 94.39900943",4.98
same,PXC50,"BOTTOM -3.068523854, HILLSLOPE 0.793433763, MAX_EFFECT 81.54506438, TOP 111.1617786",4.55
CS(=O)(=O)N1CCN(c2ccc3c(F)cc(C(=O)NC4CCCC4)cn23)CC1,PXC50,MAX_EFFECT 12.5,< 4
same,PXC50,MAX_EFFECT 15.35087719,< 4
Cc1nc(N2CCC(C(N)=O)CC2)c2c3c(sc2n1)CC(C)CC3 (configuration not stated),PXC50,MAX_EFFECT 5.852417303,< 4
same,PXC50,MAX_EFFECT 9.319899244,< 4
Cn1ncc2c(NCCO)nc(Nc3ccccc3)nc21,PXC50,MAX_EFFECT 42.26415094,< 4
same,PXC50,MAX_EFFECT 47.32824427,< 4
same,PXC50,MAX_EFFECT 49.56140351,< 4
O=S(=O)(NCCO)c1cccnc1Nc1cccc(C(F)(F)F)c1,PXC50,MAX_EFFECT 4.933586338,< 4
same,PXC50,MAX_EFFECT 12.19008264,< 4
same,PXC50,MAX_EFFECT 16.29955947,< 4
Cc1ccnc(C2CN(Cc3ccc(-c4ccccc4C(=O)O)o3)C2)n1,PXC50,"BOTTOM 9.249913927, HILLSLOPE 1.102722508, MAX_EFFECT 60.83188908, TOP 100.0",4.12
same,PXC50,"BOTTOM 9.895143899, HILLSLOPE 1.447637201, MAX_EFFECT 79.86111111, TOP 100.0",4.36
same,PXC50,"BOTTOM 14.75237733, HILLSLOPE 1.939721289, MAX_EFFECT 72.48322148, TOP 100.0",4.2
NCC1Cc2cc(-c3nccc(N4CCC(O)CC4)n3)cc(Cl)c2O1 (configuration not stated),PXC50,"BOTTOM 2.296775574, HILLSLOPE 1.512300698, MAX_EFFECT 82.17821782, TOP 96.63760695",4.5
same,PXC50,"BOTTOM 6.226174125, HILLSLOPE 1.41403245, MAX_EFFECT 85.50724638, TOP 100.0",4.49
same,PXC50,"BOTTOM -3.72600926, HILLSLOPE 1.42983, MAX_EFFECT 83.15412186, TOP 100.0",4.35
CCC(C)NC(=O)c1ccc(-c2ccco2)[nH]c1=O (configuration not stated),PXC50,MAX_EFFECT 4.72854641,< 4
same,PXC50,MAX_EFFECT 5.442176871,< 4
same,PXC50,MAX_EFFECT 7.971014493,< 4
NS(=O)(=O)c1cccnc1Nc1cc(F)cc(C(F)(F)F)c1,PXC50,MAX_EFFECT 3.956834532,< 4
same,PXC50,MAX_EFFECT 8.551068884,< 4
same,PXC50,MAX_EFFECT 8.583690987,< 4
Cc1nc(-c2cc(Cl)c3c(c2)CC(CN)O3)c[nH]1 (configuration not stated),PXC50,MAX_EFFECT 32.65306122,< 4
same,PXC50,MAX_EFFECT 37.68115942,< 4
same,PXC50,MAX_EFFECT 41.5061296,< 4
Cc1cnn(CCNCc2c(C)nn(-c3ccccc3)c2C)c1,PXC50,MAX_EFFECT 6.52173913,< 4
same,PXC50,MAX_EFFECT 6.802721088,< 4
same,PXC50,MAX_EFFECT 12.78458844,< 4
